Rows were chosen to be rich in hits. Some 2.8% of all compounds tested hit in one or more screens of this group.
Pol kappa inh-1 – qHTS for Inhibitors of Polymerase Kappa; hit rate 0.53% among 400,000; DNA polymerase kappa (Homo sapiens), Q9UBT6; Potency, µM (top dose mostly 107 µM), inactives show at the highest dose activity, negative = inhibition, usual class: inhibitors; purified Pol kappa, fluorescent DNA synthesis assay, 10 min; note: potency is the fitted concentration of half-maximal effect; % is set by controls: 0 for no effect and ±100 for the full control effect
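Pol kappa 10 nM + cpd, 15 min RT; start w/ substrate 50 nM final; fluorescence kinetic read, 0 and 10 min. Neg ctrl: buffer, no enzyme.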
Pol eta inh-1 – qHTS for Inhibitors of Polymerase Eta; DNA polymerase eta (Homo sapiens), Q9Y253; recombinant Pol eta, fluorescent DNA replication assay; Potency, µM (top dose mostly 114 µM), without a hit: at the highest dose activity change, negative = inhibition, usual class: inhibitors; hit rate 1.2% among 390,000; AID 588591, 2011; note: potency is the fitted concentration of half-maximal effect; % is set by controls: 0 for no effect and ±100 for the full control effect
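Fluorescent replication assay: 50 nM final substrate added after a 15 min room-temperature compound preincubation with 10 nM enzyme. Signal taken at 0 min and again at 10 min.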
PI4K2A block – qHTS for small molecular inhibitors of PI4K2A; purified PI4K2A, ADP-Glo luminescence, 1 h; stronger effect = lower value; activity change, negative = inhibition, % at 76.9 µM; hit rate 0.13% among 420,000; AID 1346378, 2018; in the data active = activity change below about -50%; inconclusive = mostly about -30% to -49%;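 note: -100% = wells without enzyme as full effect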
Target sequence (Q9BTU6 whole entry, looked up): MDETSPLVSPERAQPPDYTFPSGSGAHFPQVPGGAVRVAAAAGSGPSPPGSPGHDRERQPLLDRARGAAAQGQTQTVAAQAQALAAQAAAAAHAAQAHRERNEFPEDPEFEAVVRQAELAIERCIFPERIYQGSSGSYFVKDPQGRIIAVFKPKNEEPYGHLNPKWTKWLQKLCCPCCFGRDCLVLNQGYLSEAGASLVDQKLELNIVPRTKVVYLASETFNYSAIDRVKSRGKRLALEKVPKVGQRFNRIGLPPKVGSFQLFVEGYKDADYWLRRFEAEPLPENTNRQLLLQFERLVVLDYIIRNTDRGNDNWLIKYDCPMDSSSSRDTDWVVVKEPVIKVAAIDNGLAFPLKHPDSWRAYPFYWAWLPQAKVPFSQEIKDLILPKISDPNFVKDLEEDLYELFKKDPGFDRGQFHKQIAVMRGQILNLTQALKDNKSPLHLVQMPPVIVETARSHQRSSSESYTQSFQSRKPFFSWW
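ADP-Glo luminescence measured ADP generated by PI4K2A enzyme (4 ug/mL before mixing) with 1.2 mM PI substrate (pre-mix) and 300 microM ATP (pre-mix). Tris pH7.5 buffer with MgCl2, Triton X-100; 1 h reaction at ambient temperature.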
Pol beta inh – qHTS Assay for Inhibitors of DNA Polymerase Beta; P06746; Potency, µM (series often up to 114 µM), inactives show top-dose activity change, negative = inhibition, hits mostly inhibitors; hit rate 1.3% among 340,000; AID 485314, 2010; Pol beta primer extension/strand displacement, fluorescence kinetic; note: potency is the fitted concentration of half-maximal effect; % is set by controls: 0 for no effect and ±100 for the full control effect
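10 nM enzyme + cpd, 15 min RT; start with substrate 50 nM final; read 0 min and after 10 min RT. Corrected, normalized data; 4-parameter Hill curve fit.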
Pol iota inh – qHTS for Inhibitors of Polymerase Iota; Pol iota fluorescent replication assay, 10 min; hit rate 1% among 390,000; DNA polymerase iota (Homo sapiens), Q9UNA4; Potency, µM (doses to about 115 µM), for the others: top-dose activity, negative = inhibition, hits mostly inhibitors; note: potency is the fitted concentration of half-maximal effect
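Fluorescent replication assay read twice, at 0 min and 10 min after adding 50 nM (final) substrate. Enzyme (10 nM) and compounds were first incubated 15 min at room temperature; enzyme-free buffer wells were negative controls.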
PI5P4K alpha inh – qHTS for Inhibitors of phosphatidylinositol 5-phosphate 4-kinase (PI5P4K); Phosphatidylinositol 5-phosphate 4-kinase type-2 alpha (Homo sapiens), P48426; hit rate 1.2% among 330,000; max response, %; PI5P4Kalpha enzyme, ADP-Glo luminescence, 60 min; stronger effect = lower value; active = max response of -50% or lower; inconclusive = between -30% and -50%; inactive = -30% or higher; note: value at the top dose of about 77 µM; % is set by controls: 0 for no effect and ±100 for the full control effect
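Reactions run in 0.038 M HEPES pH 7.4, 0.28 mM EGTA, 0.1% CHAPS and 5% DMSO, with PI5P4Kalpha, substrate, compound and 5 microM ATP final, one hour at room temperature. Readout is ADP-Glo luminescence.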
TbPGK inh – qHTS for inhibitors of Phosphogylcerate Kinase: Hit Validation Screen; shares compounds with Pol kappa inh-1; TbPGK coupled GAPDH assay, Kinase-Glo luminescence; Potency, µM (doses to about 57.5 µM), for the others: top-dose activity change, negative = inhibition, hits mostly inhibitors; hit rate 79% among 500; note: potency is the fitted concentration of half-maximal effect; % is set by controls: 0 for no effect and ±100 for the full control effect; nearly all actives have a fitted effect of over 65% in size
POLI cherry-pick – qHTS for Inhibitors of Polymerase Iota: Confirmatory Assay for Cherry-picked Compounds. shares compounds with Pol kappa inh-1. Pol iota primer extension, TAMRA/BHQ fluorescence. Potency, µM, hits mostly inhibitors. hit rate 77% among 1,500. AID 720496, 2013; note: potency is the fitted concentration of half-maximal effect
GALK confirm – Confirmation Assay for Inhibitors of Human Galactokinase (GALK). shares compounds with Pol eta inh-1. hit rate 70% among 150. purified GALK, Kinase-Glo ATP depletion luminescence. AID 2015, 2009. Potency, µM (doses to about 115 µM), for the others: at the top dose activity, negative = inhibition, most hits filed as inhibitors
Redox cycling – Confirmatory Assay for Inhibitors of Human Galactokinase (GALK): Phenol-HRP redox assay counterscreen | Phenol red-HRP H2O2 redox cycling, absorbance 600 nm | Potency, µM (doses to about 115 µM), inactives show at the top dose activity change, negative = H2O2 signal, usual class: inhibitors | shares compounds with Pol eta inh-1 | AID 2035, 2009 | hit rate 40% among 150
HEK293 tox – Secondary Assay for Inhibitors of Human Galactokinase (GALK): HEK-293 Cell Viability Assay. shares compounds with Pol eta inh-1. HEK-293 viability, ATP luminescence (CellTiter-Glo), 24/48 h. Potency, µM (doses to about 46.1 µM), for the others: at the top dose activity change, negative = cytotoxicity, most hits filed as inhibitors. hit rate 10% among 170; note: potency is the fitted concentration of half-maximal effect; % is set by controls: 0 for no effect and ±100 for the full control effect
Pol kappa inh-2 – qHTS for Inhibitors of Polymerase Kappa: Confirmatory Assay for Cherry-picked Compounds; shares compounds with Pol eta inh-1; purified Pol-kappa, fluorescent strand-displacement substrate; Potency, µM, most hits filed as inhibitors; hit rate 76% among 920; note: potency is the fitted concentration of half-maximal effect
Pol eta inh-2 – qHTS for Inhibitors of Polymerase Eta: Confirmatory Assay for Cherry-picked Compounds | Pol eta primer extension, TAMRA/BHQ fluorescence, 10 min | Potency, µM, usual class: inhibitors | shares compounds with Pol eta inh-1 | hit rate 64% among 2,600; note: potency is the fitted concentration of half-maximal effect
* hit, by the source's call; ? = inconclusive; · = not tested or not shown; [ ] = another dose, or the depositor's remark. Unless noted, calls come from the whole dose curve; as a rule, active = well fitted curve in the direction sought with a large enough effect; inconclusive = small, poorly fitted or top-dose-only effect, or another doubt; inactive = no such curve, though single readings can be large; an effect the other way counts as inactive or inconclusive.

SMILES | Pol kappa inh-1 | Pol eta inh-1 | PI4K2A block | Pol beta inh | Pol iota inh | PI5P4K alpha inh | POLI cherry-pick | Pol eta inh-2 | others
CN(C)c1ccc(/C=C/c2nc3ccccc3s2)c(Cl)c1 | -5.2% | · | · | · | 2.0% | · | · | ·
NC(=O)C1CCN(C2=C(Cl)C(=O)c3ccccc3C2=O)CC1 | -8.7% | 6.31µM* | -1.5 | ? | 2.82µM* | · | 42.3* | 21.3* | GALK confirm=18.8µM*;Redox cycling=23.7µM*;HEK293 tox=?
Cc1ccccc1-c1nc2c(=O)n(C)c(=O)nc-2n(C)n1 | -21.7% | · | · | · | -88.4% | · | 1.68* | 4.78*
CC(C)(C)c1nnc(N/N=C/c2ccc(Br)cc2)n(N)c1=O | -6.9% | -20.9% | -2.1 | 2.5% | 15.0% | 17.4 | · | ·
Cc1cccc(/C=C/c2nc3ccccc3c(=O)[nH]2)c1 | 0.4% | -5.7% | -1.1 | 2.5% | -23.9% | -1.0 | · | ·
N#CC(C#N)=Cc1cccn1-c1ccc(C(=O)O)cc1 | 39.8µM* | 10µM* | -10.1 | 5.01µM* | 17.8µM* | ? | 18.9* | 26.9* | Pol kappa inh-2=16.8*
CCn1cc(C(=O)N2CCN(c3ccccc3)CC2)c(=O)c2cc(S(=O)(=O)N(C)C3CCCCC3)ccc21 | 2.4% | -23.9% | 0.7 | 4.5% | 17.2% | · | · | ·
Cc1ccc(NS(=O)(=O)c2cc(NC(=O)C(C)Oc3ccccc3)ccc2C)c(C)c1 (stereo not drawn) | 4.3% | ? | -3.6 | 15.8% | 0.4% | -7.6 | · | · | GALK confirm=-9.3%;Redox cycling=9.1%;HEK293 tox=-10.9%
CCNc1ncc2nc(-c3cccs3)c(=O)n(Cc3cccs3)c2n1 | -4.6%[60.1 µM] | · | · | · | · | · | · | ·
C/C(N)=C(/C#N)C(=O)CSc1nnc(Nc2c(C)cccc2C)s1 | 79.4µM* | 17.8µM* | 6.0 | ? | ? | -100.0* | ? | 47.8*
O=C(O)c1cc(-c2ccc(/C=C3\NC(=O)N(c4ccccc4)C3=O)o2)ccc1Cl | 44.7µM* | 3.98µM* | -6.3 | 22.4µM* | ? | ? | 33.6* | 15.1*
COc1cccc(-c2ccc3nnc(SCC(=O)Nc4ccc(NC(C)=O)cc4)n3n2)c1 | -11.3% | ? | ? | · | ? | -4.3 | ? | ?
NCCCC[C@@H]1NC(=O)[C@H](CCC(=O)O)NC(=O)c2cc([N+](=O)[O-])cc(I)c2OCC[C@@H](C(N)=O)NC1=O | 25.1µM* | 14.1µM* | -3.0 | 1.0% | ? | -2.1 | · | 30.1*
O=C(c1ccccc1)c1cc2ccc(O)cc2oc1=O | -5.0% | 7.5% | -86.6* | 22.2% | -5.1% | · | · | · | TbPGK inh=14.6µM*
COc1ccc(Br)cc1/C=c1\sc2nc(-c3ccco3)nn2c1=O | 20µM* | 3.16µM* | 28.5 | 4.47µM* | 8.91µM* | -58.7* | 59.7* | 30.1* | Pol kappa inh-2=11.9*
c1ccc(Nc2cccc3c(Nc4ccccc4)cccc23)cc1 | 3.8% | -20.7% | 1.0 | 24.0% | -0.1% | -1.7 | · | ·
CCCCC/C(C=O)=C\c1ccccc1 | · | · | 2.2 | · | · | · | · | ·
COc1ccc(N(C(=O)CSCC(=O)Nc2cc(C)on2)C(C(=O)NC2CCCCC2)c2ccc(O)c(O)c2)cc1 (stereo not drawn) | -28.3% | -1.4% | 0.6 | -12.2% | -3.0% | -13.1 | · | ·
COc1ccccc1CNC(=O)CCn1cnc2ccccc2c1=O | -2.8%[60.1 µM] | 50.1µM* | 6.9 | 11.2µM* | ? | · | ? | 53.6* | Pol kappa inh-2=?
CC[C@@H](CO)NCCN[C@@H](CC)CO | · | · | -4.2 | · | · | · | · | ·
O=C1CC(c2ccco2)CC(O)=C1C=Nc1cc(Cl)ccc1O (stereo not drawn) | ? | 35.5µM* | -23.9 | 20µM* | ? | -19.1 | 42.3* | 30.1*
CO[C@@H]1[C@@H](OC)[C@H](C)[C@@](O)(CC(=O)O)O[C@H]1[C@H](C)[C@H]1O[C@@]2(CC[C@@](C)([C@H]3CC[C@@](C)([C@@H]4O[C@@H]([C@H]5O[C@](C)(O)[C@H](C)C[C@@H]5C)C[C@@H]4OC4C[C@H](OC)[C@@H](OC)[C@H](C)O4)O3)O2)C[C@H](O)[C@H]1C (stereo partly drawn) | · | · | -3.9 | · | · | · | · | ·
CCOC(=O)c1cnc2ccc(OC(F)(F)F)cc2c1Nc1ccccc1C(=O)O | 2.1% | -13.7% | -2.3 | 20.8% | 1.4% | · | · | · | TbPGK inh=-17.4%
NC1=C(Cl)C(=O)c2ccc(S(N)(=O)=O)cc2C1=O | -19.0% | 10µM* | ? | · | 3.98µM* | ? | 75.2* | 37.9*
CC1COCC(C)N1S(=O)(=O)c1ccc2c(c1)CCN2C(=O)C1CCC1 (stereo not drawn) | · | · | 13.9 | · | · | · | · | ·

High-throughput results (PubChem BioAssay)
